In test [1] the test system is Vero E6 infected with SARS-CoV-2. Description: morphology score (similarity to uninfected cells); higher = more like uninfected cells. The conditions noted are these: 24 h.
For test [2] the test system is unchanged. The test is described as follows: SARS-CoV-2 infection rate relative to infected DMSO; higher = more infection, active = 60 or less. The note with it: 24 h.

As for `O=C(c1cc2ccccc2o1)N1CCN(Cc2ccccc2)CC1` [befuraline] (10 µM), the morphology score in test [1] was -0.00895. Further, the SARS-CoV-2 infection rate in test [2] was 106% (inactive).
Taken in the same sequence, the figures for `COc1cc(C=O)ccc1O` [vanillin] (10 µM) were 0.0882 and 104% (inactive).
In test [1], `COc1ccc(C(C)(C)C)cc1CN[C@H]1C2CCN(CC2)[C@H]1C(c1ccccc1)c1ccccc1` [maropitant] (0.833333 µM) yielded a morphology score of 0.103. Further, in test [2], the SARS-CoV-2 infection rate is 104% (inactive).
The like results for `CNc1cc2[nH]c(=O)n(-c3ccc(NC(=O)NS(=O)(=O)c4ccc(Cl)s4)cc3)c(=O)c2cc1F` [elinogrel] (10 µM) were, in that order, 0.235 and 87.5% (inactive).
As to `CC(CCc1ccc(O)cc1)NCC(O)c1ccc(O)cc1` (configuration not stated) [ractopamine] (10 µM), the morphology score in test [1] was -0.0659. The SARS-CoV-2 infection rate in test [2] is 111% (inactive).
The like results for `O=C1C2CCN(CC2)C1(CO)CO` (10 µM) were, in that order, 0.273 and 83.5% (inactive).
The like results for `O=C(O)C1=CO[C@@H](O[C@@H]2O[C@H](CO)[C@@H](O)[C@H](O)[C@H]2O)[C@@H]2C(CO)=CC[C@H]12` [Geniposidic acid] (10 µM) were, in that order, -0.163 and 114% (inactive).
For the compound `NCCC[C@H](N)C(=O)O` [ornithine] (10 µM), the morphology score in test [1] amounted to 0.101. The SARS-CoV-2 infection rate in test [2] was 96.5% (inactive).
Taken in the same sequence, the figures for `COc1cc2c(cc1OC)-c1c/c(=N\c3c(C)cc(C)cc3C)n(C)c(=O)n1CC2` [trequinsin] (10 µM) were 0.541 and 87.5% (inactive).
With `Nc1ccncc1N` [amifampridine] (10 µM), the morphology score in test [1] is 0.0643. In addition, the SARS-CoV-2 infection rate in test [2] was 92% (inactive).
The like results for `Cc1cc2nc3c(=O)[nH]c(=O)nc-3n(C[C@H](O)[C@H](O)[C@H](O)CO)c2cc1C` [riboflavin] (10 µM) were, in that order, 0.208 and 102% (inactive).
As to `CC(CNS(=O)(=O)C(C)C)c1ccc(-c2ccc(C#N)cc2)cc1` (configuration not stated) (10 µM), the morphology score in test [1] is -0.219. In test [2], the SARS-CoV-2 infection rate is 114% (inactive).
The like results for `CC(/C=C/C(=O)NO)=C\[C@@H](C)C(=O)c1ccc(N(C)C)cc1` [trichostatin-a] (0.833333 µM) were, in that order, -0.0945 and 108% (inactive).
In turn, `CC[C@H](CC#N)OC(=O)N[C@@H](C)c1cccc(NC(=O)Nc2ccc(-c3cnco3)c(OC)c2)c1` (10 µM) showed a morphology score in test [1] of -0.000547. Further, the SARS-CoV-2 infection rate in test [2] is 97% (inactive).
Taken in the same sequence, the figures for `CCNC(=O)[C@H]1O[C@@H](n2cnc3c(N)nc(NCCc4ccc(CCC(=O)O)cc4)nc32)[C@H](O)[C@@H]1O` (10 µM) were -0.0155 and 115% (inactive).
Consider `Cc1c(CN2CCN(C(=O)[C@H](C)O)CC2)sc2c(N3CCOCC3)nc(-c3cnc(N)nc3)nc12` (10 µM), for which the morphology score in test [1] is -0.0562. Moreover, the SARS-CoV-2 infection rate in test [2] is 113% (inactive).
The like results for `Nc1nc(CC(=O)Nc2ccc(CCNC[C@H](O)c3ccccc3)cc2)cs1` [mirabegron] (10 µM) were, in that order, -0.0704 and 102% (inactive).
In test [1], `CCN(Cc1ccncc1)C(=O)C(CO)c1ccccc1` (configuration not stated) [tropicamide] (10 µM) had a morphology score of -0.0682. The SARS-CoV-2 infection rate in test [2] was 104% (inactive).
Taken in the same sequence, the figures for `O=C(O)C1(C(=O)O)CCC1.[NH2-].[NH2-].[Pt+2]` [carboplatin] (10 µM) were -0.0106 and 102% (inactive).
The like results for `O=C([O-])CN1CCN(CC(=O)[O-])CCN([C@H](CO)[C@H](O)CO)CCN(CC(=O)[O-])CC1.[Gd+3]` (racemic) [gadobutrol] (10 µM) were, in that order, -0.0306 and 109% (inactive).
The like results for `O=CN1CCC(C(=O)NCCN2CCC(=C3c4ccccc4C=Cc4ccccc43)CC2)CC1` (10 µM) were, in that order, 0.0149 and 100% (inactive).
The compound `CC(C)c1ccc(C(=O)c2cccs2)c(SCCCCCCCCN(C)C)n1` (0.833333 µM) returned a morphology score in test [1] of 0.361. Also, the SARS-CoV-2 infection rate in test [2] is 94.5% (inactive).
The like results for `CCCC[C@@H](NC(=O)[C@@H](Cc1cn(C(=O)OC)c2ccccc12)NC(=O)[C@H](CC(C)(C)C)NC(=O)N1[C@H](C)CCC[C@@H]1C)C(=O)O` (10 µM) were, in that order, 0.0975 and 104% (inactive).
The like results for `CCCCCCCCCCCCCC[C@@H](O)[C@@H](O)[C@@H](N)CO` [phytosphingosine] (10 µM) were, in that order, -0.0786 and 108% (inactive).
Take `CC(=O)CC(=O)O` [lithium-acetoacetate] (10 µM): in test [1], the morphology score was found to be 0.0997. Also, in test [2], the SARS-CoV-2 infection rate was 102% (inactive).
The like results for `C=C1CCN([C@H](C)[C@](O)(Cn2cncn2)c2ccc(F)cc2F)CC1` [efinaconazole] (10 µM) were, in that order, 0.162 and 92% (inactive).
For the compound `Cc1ccc(S(=O)(=O)N2CCC[C@H]2c2ccc(F)cc2)cc1` (10 µM), the morphology score in test [1] was -0.114. Further, the SARS-CoV-2 infection rate in test [2] is 110% (inactive).
Taken in the same sequence, the figures for `Cc1ccc(OC[C@@H](O)[C@H](C)NC(C)C)c2c1CCC2` (racemic) (10 µM) were -0.0205 and 110% (inactive).
Taken in the same sequence, the figures for `COc1cccc([C@H](O)C2CCN(CCc3ccc(F)cc3)CC2)c1OC` [volinanserin] (10 µM) were -0.147 and 110% (inactive).
Taken in the same sequence, the figures for `NCCCS(=O)(=O)O` [tramiprosate] (10 µM) were 0.072 and 104% (inactive).
On to `CC(=O)NCC(=O)N[C@H](CCC(=O)O)C(=O)O` [N-acetylglycyl-D-glutamic-acid] (10 µM), for which, in test [1], the morphology score came out at 0.127. The SARS-CoV-2 infection rate in test [2] is 98% (inactive).
Taken in the same sequence, the figures for `C[C@]12CC[C@@H]3c4ccc(O)cc4C[C@@H](CCCCCCCCC[S+]([O-])CCCC(F)(F)C(F)(F)F)[C@H]3[C@@H]1CC[C@@H]2O` (some centres not stated) [fulvestrant] (10 µM) were -0.187 and 110% (inactive).
The like results for `C[C@@H]([C@H](O)c1ccc(O)cc1)N1CCC(Cc2ccccc2)CC1` (racemic) [ifenprodil] (10 µM) were, in that order, 0.0632 and 100% (inactive).
The like results for `CNC(=O)c1ccccc1Sc1ccc2c(/C=C/c3ccccn3)n[nH]c2c1` [axitinib] (10 µM) were, in that order, 0.563 and 80.5% (inactive).
With `CCCCN1[C@@H]2CC[C@H]1C[C@@H](OC(c1ccc(F)cc1)c1ccc(F)cc1)C2` (0.833333 µM), in test [1], the morphology score is 0.0455. Also, the SARS-CoV-2 infection rate in test [2] was 86% (inactive).
Taken in the same sequence, the figures for `NS(=O)(=O)c1nn2cc(-c3ccccc3)nc2s1` (10 µM) were 0.289 and 97.5% (inactive).
Taken in the same sequence, the figures for `CCN1CCN(c2ccc(Nc3cc(N(C)C(=O)Nc4c(Cl)c(OC)cc(OC)c4Cl)ncn3)cc2)CC1` (0.833333 µM) were -0.0528 and 117% (inactive).
The like results for `CN(C)N(C)C(=O)[C@@]1(Cc2ccccc2)CCCN(C(=O)[C@@H](Cc2c[nH]c3ccccc23)NC(=O)C(C)(C)N)C1` [anamorelin] (10 µM) were, in that order, 0.0474 and 98.5% (inactive).
In test [1], `CC(C)C[C@H](NC(=O)[C@@H]1CCCN1)C(=O)NCC(N)=O` [prolylleucylglycinamide] (10 µM) registered a morphology score of 0.103. The SARS-CoV-2 infection rate in test [2] is 99% (inactive).
Taken in the same sequence, the figures for `Oc1cccc(Nc2ncc(F)c(Nc3cccc(O)c3)n2)c1` (0.833333 µM) were 0.183 and 100% (inactive).
Taken in the same sequence, the figures for `COc1c(-c2ccc3cc(NS(C)(=O)=O)ccc3c2)cc(-n2ccc(=O)[nH]c2=O)cc1C(C)(C)C` [dasabuvir] (10 µM) were 0.123 and 106% (inactive).
Taken in the same sequence, the figures for `Cc1onc(-c2ccccc2)c1C(=O)N[C@@H]1C(=O)N2[C@@H]1SC(C)(C)[C@@H]2C(=O)O` [oxacillin] (10 µM) were -0.00627 and 110% (inactive).
On to `O=C(O)CCCC[C@@H]1CCSS1` [thioctic-acid] (10 µM), for which, in test [1], the morphology score worked out at 0.0028. Further, in test [2], the SARS-CoV-2 infection rate was 106% (inactive).
Taken in the same sequence, the figures for `COc1cccc(-c2ccc(NC(=O)C3=C(C(=O)O)CCC3)c(F)c2)c1` (10 µM) were 0.159 and 94.5% (inactive).
Taken in the same sequence, the figures for `CC1(C)NC(=O)N(c2ccc([N+](=O)[O-])c(C(F)(F)F)c2)C1=O` [nilutamide] (10 µM) were 0.15 and 108% (inactive).
The like results for `CCC(CC)Nc1nc(C)c(-c2ccc(OC(F)(F)F)cc2OC)nc1OC` (10 µM) were, in that order, 0.2 and 86.5% (inactive).
In the case of `C#C[C@]1(O)CC[C@H]2[C@@H]3CCC4=CC(=O)CC[C@@H]4[C@H]3C(=C)C[C@@]21CC` [etonogestrel] (10 µM), the morphology score in test [1] is 0.249. In test [2], the SARS-CoV-2 infection rate was 90.5% (inactive).
The like results for `N#Cc1cc2c(OCC(O)CN3CCN(C(c4ccccc4)c4ccccc4)CC3)cccc2[nH]1` (configuration not stated) (0.833333 µM) were, in that order, 0.124 and 75% (inactive).
The compound `O=C(O)c1ccc(O)c2ncccc12` (10 µM) came in with a morphology score in test [1] of 0.022. In addition, in test [2], the SARS-CoV-2 infection rate is 102% (inactive).
On to `Nc1ccc([As](=O)(O)O)cc1` [arsanilic-acid] (10 µM), for which the morphology score in test [1] was -0.00345. Also, the SARS-CoV-2 infection rate in test [2] was 103% (inactive).
Compound `CC(C)(C)c1ccc(-c2nc3ccccc3[nH]2)cc1` (10 µM) yielded a morphology score in test [1] of 0.557. Besides, the SARS-CoV-2 infection rate in test [2] is 64% (inactive).
The like results for `CC(C)CNc1nc(-c2cccc3ncccc23)cn2c(-c3ccc(C(=O)NC4CC4)cc3)cnc12` (10 µM) were, in that order, -0.233 and 99.5% (inactive).
The like results for `CN1C(=O)CC[C@H]1c1cccnc1` [cotinine] (10 µM) were, in that order, 0.0591 and 108% (inactive).
The like results for `CC(=O)c1ccc2c(c1)N(CCCN1CCC(CCO)CC1)c1ccccc1S2` [piperacetazine] (10 µM) were, in that order, 0.384 and 75% (inactive).
Consider `Cc1c(N2C(=O)[C@@H]3[C@H](O)CCN3C2=O)ccc(C#N)c1Cl` (10 µM), for which the morphology score in test [1] turned out to be 0.189. The SARS-CoV-2 infection rate in test [2] is 91.5% (inactive).
The like results for `COC(=O)N[C@@H](C)CNc1nccc(-c2cn(C(C)C)nc2-c2cc(Cl)cc(NS(C)(=O)=O)c2F)n1` [Encorafenib (LGX818)] (0.833333 µM) were, in that order, 0.0501 and 95% (inactive).
The like results for `CC(Oc1ccc(O)cc1)(P(=O)(O)O)P(=O)(O)O` (10 µM) were, in that order, 0.0418 and 107% (inactive).
Taken in the same sequence, the figures for `COC(=O)c1sccc1S(=O)(=O)Nc1ccc(Nc2ccccc2)cc1OC` (10 µM) were 0.112 and 95% (inactive).
On to `CN(C)C/C=C/C(=O)Nc1ccc(C(=O)Nc2cccc(Nc3ncc(Cl)c(-c4c[nH]c5ccccc45)n3)c2)cc1` (10 µM), for which the morphology score in test [1] was -0.108. In addition, in test [2], the SARS-CoV-2 infection rate is 94% (inactive).
Consider `C/C(=N\NC(=N)N)c1cc(NC(=O)CCCCCCCCC(=O)Nc2cc(/C(C)=N/NC(=N)N)cc(/C(C)=N/NC(=N)N)c2)cc(/C(C)=N/NC(=N)N)c1` [semapimod] (0.833333 µM), for which, in test [1], the morphology score is -0.352. Besides, the SARS-CoV-2 infection rate in test [2] is 115% (inactive).
The like results for `NC(=O)N1c2ccccc2CC(O)c2ccccc21` (configuration not stated) [licarbazepine] (10 µM) were, in that order, 0.188 and 97% (inactive).

For the origin of these results see the supplement of paper PMC13380429.
